The values below come from PubChem BioAssay (EPA / NIEHS).

Inconclusive results are not listed. Calls of active or inactive are those of the source. How the source made its calls, unless noted: active means hit-call score of the fitted dose curve at least 0.9, where 1 is the maximum; inconclusive means response in the unintended direction; inactive means score below 0.9.

In one test the target is THRA (gene 7067) (UniProt P10827). Kind of test: TOX21_TRA_COA_Antagonist_Followup_ratio: Tox21 Thyroid Hormone Receptor alpha Antagonism through Coactivator Recruitment Follow-Up Assay, Ratio (AID 2283953). An outline of the steps:
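This follow-up to the GH3 luciferase screen checks specificity in a cell-free format. It measures SRC-2 coactivator peptide binding to TRα LBD by TR-FRET and scores loss of ratio signal relative to DMSO.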

In test [1] the target is THRB (gene 7068) (UniProt P10828). Kind of test: TOX21_TRB_BLA_Antagonist_Followup_ratio: Tox21 Thyroid Hormone Receptor beta Antagonism Beta-lactamase (BLA) Follow-Up Assay, Ratio (AID 2283958). The procedure, abridged:
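GAL4-DBD/human TRβ-LBD fusion in GeneBLAzer UAS-bla HEK293T cells, 3,000 cells/well in phenol red-free DMEM with 2% charcoal-stripped FBS; compounds at 11 concentrations in triplicate, 18 h at 37C. CCF4-AM substrate 2 h, 460:530 nm ratio relative to DMSO.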

Test [2] is described as follows: TOX21_TRB_BLA_Antagonist_Followup_viability: Viability Assessment in the Tox21 Thyroid Hormone Receptor beta Antagonism Beta-lactamase (BLA) Follow-Up Assay (AID 2283961). The procedure, abridged:
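HEK293T cells with GAL4-human TRβ LBD and UAS-bla reporter, 3,000 cells/well in 2% charcoal-stripped FBS medium; 11-point concentrations in triplicate, 18 h at 37C. Viability from ATP by CellTiter-Glo luminescence, 30 min RT, same plates.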

Test [3] addresses THRB (gene 7068) (UniProt P10828). Kind of test: TOX21_TRB_COA_Antagonist_Followup_ratio: Tox21 Thyroid Hormone Receptor beta Antagonism through Coactivator Recruitment Follow-Up Assay, Ratio (AID 2283967). An outline of the steps:
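Test compound was incubated with 5.0 nM GST-TRβ LBD in 0.10% BSA. Then 200 nM fluorescein-SRC-2 peptide and 2 nM terbium anti-GST antibody were added. TR-FRET (520:495 nm) was measured and normalized to DMSO and T3 controls.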

Test [4] has as its target Retinoic acid receptor RXR-alpha (Homo sapiens) (UniProt P19793). The experiment in a line: TOX21_TR_RXR_BLA_Antagonist_Followup_ratio: Tox21 Thyroid Hormone Receptor beta Retinoid X Receptor alpha (RXRa) Antagonism Beta-lactamase (BLA) Follow-Up Assay, Ratio (AID 2283972). The procedure, abridged:
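RXRa-UAS-bla HEK293T cells, 2,500/well in phenol red-free DMEM with 2% charcoal-stripped FBS, 5 h attachment, then compounds (11 concentrations, triplicate) for 16 h at 37C; FRET-B/GCCF4-AM substrate 2 h RT; 460:530 nm ratio, loss of signal vs DMSO.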

Test [5] in a line: TOX21_TR_RXR_BLA_Antagonist_Followup_viability: Viability Assessment in the Tox21 Thyroid Hormone Receptor beta Retinoid X Receptor alpha (RXRa) Antagonism Beta-lactamase (BLA) Follow-Up Assay (AID 2283979). An outline of the steps: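 Follow-up compounds (11 concentrations, triplicate) were incubated 16 h at 37C/5% CO2 with HEK293T RXRa-bla cells seeded at 2,500/well in charcoal-stripped-serum medium. ATP content by CellTiter-Glo luminescence gave viability; curves fitted in both directions against DMSO.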

Test [6] has as its target Thyroid hormone receptor alpha (Rattus norvegicus) + Thyroid hormone receptor beta (Rattus norvegicus) (UniProt P18113+P63059). The experiment in a line: TOX21_TR_LUC_GH3_Antagonist_Followup: Tox21 GH3 Thyroid Hormone Receptor Antagonism Luciferase Follow-Up Assay (AID 2283942). An outline of the steps:
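Confirmatory qHTS, antagonist mode: T3 (1.0 nM final) + test cpd, 15 conc, 92 uM–5nM final, GH3 rat pituitary line, 24 h, 37C. Luc reporter, RLU vs DMSO.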

A further test has as its target PGR (gene 5241) (UniProt P06401). Kind of test: TOX21_PR_LUC_Followup_Antagonist: Tox21 HEK293 Progesterone Receptor (PR) Antagonism Luciferase Follow-Up Assay (AID 2283938).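 Further: curve fitted upward as signal gain over DMSO baseline despite antagonist label.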 The procedure, abridged:
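HEK293-PR-A-luc cells, 3,000/well, preincubated 5 h at 37C before compound addition in DMSO; 16 h compound exposure at 37C. ONE-Glo luciferase luminescence read after 30 min at room temperature, fitted relative to DMSO baseline.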

A short description of test [7]: TOX21_PR_LUC_Followup_Antagonist_viability: Viability Assessment in the Tox21 HEK293 Progesterone Receptor (PR) Antagonism Luciferase Follow-Up Assay (AID 2283940). The procedure, abridged:
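HEK293-PR-A-luc cells, precultured 5 days in assay medium with 10% charcoal-stripped FBS, were seeded at 3,000 cells/well, treated with compounds in DMSO for 16 h at 37C, and viability was read as cellular ATP by CellTiter-Glo luminescence.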

The nature of test [8]: TOX21_PR_LUC_Followup_Agonist_viability: Viability Assessment in the Tox21 HEK293 Progesterone Receptor (PR) Agonism Luciferase Follow-Up Assay (AID 2283941).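 Further: loss of signal means cytotoxicity so actives lower viability.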 The procedure, abridged: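 HEK293-PR-A-luc cells, pre-cultured 5 days in 10% charcoal-stripped FBS, were seeded at 3,000 cells/well, rested 5 h at 37C, then given compound in DMSO for 16 h at 37C. Cellular ATP was read by CellTiter-Glo luminescence; signal loss indicates cytotoxicity.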

Test [9] can be described thus: TOX21_TR_RXR_BLA_Agonist_Followup_viability: Viability Assessment in the Tox21 Thyroid Hormone Receptor beta Retinoid X Receptor alpha (RXRa) Agonism Beta-lactamase (BLA) Follow-Up Assay (AID 2283970). The procedure, abridged:
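RXRa-UAS-bla HEK293T cells seeded at 2,500/well in phenol red-free DMEM with 2% charcoal-stripped FBS, exposed to compound 16h at 37C/5% CO2 in qHTS. Viability read by CellTiter-Glo ATP luminescence; bidirectional fitting against DMSO baseline, signal loss indicating cytotoxicity.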

Test [10] is described as follows: CCTE_Harrill_HTTr_Viability_DMEM_6hr: (Pilot) CCTE's 6-hour Cell Viability Assessment for the High-Throughput Transcriptomics (HTTr) Platform, in MCF-7 cells cultured in DMEM + 10% fetal bovine serum, Harrill Lab (AID 2283973; active means hit-call score of the fitted dose curve at least 0.9, where 1 is the maximum; inactive means score below 0.9). The procedure, abridged: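 MCF-7 cells in DMEM + 10% FBS, eight-point dilution series, 6 h exposure. Membrane integrity by propidium iodide exclusion with high-content imaging; bidirectional fit versus DMSO.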

A short description of test [11]: CCTE_Harrill_HTTr_Viability_DMEM_12hr: (Pilot) CCTE's 12-hour Cell Viability Assessment for the High-Throughput Transcriptomics (HTTr) Platform, in MCF-7 cells cultured in DMEM + 10% fetal bovine serum, Harrill Lab (AID 2283974; active means hit-call score of the fitted dose curve at least 0.9, where 1 is the maximum; inactive means score below 0.9). An outline of the steps: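 MCF-7 cells in DMEM + 10% FBS exposed 12 h to an eight-point dilution series; membrane integrity scored by propidium iodide exclusion with high-content imaging, bidirectional fitting versus DMSO.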

Test [12] is described as follows: CCTE_Harrill_HTTr_Viability_DMEM_24hr: (Pilot) CCTE's 24-hour Cell Viability Assessment for the High-Throughput Transcriptomics (HTTr) Platform, in MCF-7 cells cultured in DMEM + 10% fetal bovine serum, Harrill Lab (AID 2283975; active means hit-call score of the fitted dose curve at least 0.9, where 1 is the maximum; inactive means score below 0.9). An outline of the steps: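 MCF-7 cells in DMEM with 10% FBS exposed for 24 hours to an eight-point dilution series. Membrane integrity by propidium iodide exclusion with high content imaging; bidirectional fit against DMSO.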

A short description of test [13]: CCTE_Harrill_HTTr_Viability_PRF_DMEM_6hr: (Pilot) CCTE's 6-hour Cell Viability Assessment for the High-Throughput Transcriptomics (HTTr) Platform, in MCF-7 cells cultured phenol red-free DMEM + 10% charcoal-stripped fetal bovine serum, Harrill Lab (AID 2283976; active means hit-call score of the fitted dose curve at least 0.9, where 1 is the maximum; inactive means score below 0.9). The procedure, abridged:
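MCF-7 cells in phenol red-free DMEM with 10% charcoal-stripped FBS exposed 6 hours to an eight-point dilution series. Propidium iodide exclusion imaged; curves fitted bidirectionally against DMSO.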

The nature of test [14]: CCTE_Harrill_HTTr_Viability_PRF_DMEM_12hr: (Pilot) CCTE's 12-hour Cell Viability Assessment for the High-Throughput Transcriptomics (HTTr) Platform, in MCF-7 cells cultured in phenol red-free DMEM + 10% charcoal-stripped fetal bovine serum, Harrill Lab (AID 2283977; active means hit-call score of the fitted dose curve at least 0.9, where 1 is the maximum; inactive means score below 0.9). An outline of the steps: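 MCF-7 cells in phenol red-free DMEM with 10% charcoal-stripped FBS exposed 12 hours to an eight-point dilution series. Viability assessed by high-content imaging of propidium iodide exclusion; bidirectional fit versus DMSO.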

A short description of test [15]: CCTE_Harrill_HTTr_Viability_PRF_DMEM_24hr: (Pilot) CCTE's 24-hour Cell Viability Assessment for the High-Throughput Transcriptomics (HTTr) Platform, in MCF-7 cells cultured in phenol red-free DMEM + 10% charcoal-stripped fetal bovine serum, Harrill Lab (AID 2283980; active means hit-call score of the fitted dose curve at least 0.9, where 1 is the maximum; inactive means score below 0.9). An outline of the steps:
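MCF-7 cells in phenol red-free DMEM with 10% charcoal-stripped FBS, eight-point dilution series, 24 h exposure. Membrane integrity by propidium iodide exclusion with high content imaging; bidirectional fit vs DMSO.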

Test [16] in a line: CCTE_Harrill_HTTr_Apoptosis_DMEM_6hr: (Pilot) CCTE's 6-hour Apoptosis Assessment for the High-Throughput Transcriptomics (HTTr) Platform, in MCF-7 cells cultured in DMEM + 10% fetal bovine serum, Harrill Lab (AID 2283981; active means hit-call score of the fitted dose curve at least 0.9, where 1 is the maximum; inactive means score below 0.9). The procedure, abridged:
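Caspase-3/7 activation read by high content imaging with CellEvent Caspase 3/7 Green in MCF-7 cells (DMEM + 10% FBS), 6 h after dosing; eight-point dilution series. Bidirectional fitting relative to DMSO baseline.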

Test [17] can be described thus: CCTE_Harrill_HTTr_Apoptosis_DMEM_12hr: (Pilot) CCTE's 12-hour Apoptosis Assessment for the High-Throughput Transcriptomics (HTTr) Platform, in MCF-7 cells cultured in DMEM + 10% fetal bovine serum, Harrill Lab (AID 2283982; active means hit-call score of the fitted dose curve at least 0.9, where 1 is the maximum; inactive means score below 0.9). The procedure, abridged: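 MCF-7 cells in DMEM + 10% FBS, exposed 12 h to an eight-point dilution series; caspase-3/7 activation imaged with CellEvent Green. Bidirectional fit versus DMSO.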

Test [18] can be described thus: CCTE_Harrill_HTTr_Apoptosis_DMEM_24hr: (Pilot) CCTE's 24-hour Apoptosis Assessment for the High-Throughput Transcriptomics (HTTr) Platform, in MCF-7 cells cultured in DMEM + 10% fetal bovine serum, Harrill Lab (AID 2283983; active means hit-call score of the fitted dose curve at least 0.9, where 1 is the maximum; inactive means score below 0.9). An outline of the steps:
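MCF-7 cells in DMEM + 10% FBS, eight-point dilution series, 24 h exposure. Caspase-3/7 activation imaged by high-content imaging with CellEvent Caspase 3/7 Green. Bidirectional curve fitting against DMSO baseline.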

A word on the AC50: it is the midpoint of the concentration-response curve, whichever way the signal moves.

Sequence of THRB (gene 7068) (P10828 whole entry, looked up, the tested form may be a part): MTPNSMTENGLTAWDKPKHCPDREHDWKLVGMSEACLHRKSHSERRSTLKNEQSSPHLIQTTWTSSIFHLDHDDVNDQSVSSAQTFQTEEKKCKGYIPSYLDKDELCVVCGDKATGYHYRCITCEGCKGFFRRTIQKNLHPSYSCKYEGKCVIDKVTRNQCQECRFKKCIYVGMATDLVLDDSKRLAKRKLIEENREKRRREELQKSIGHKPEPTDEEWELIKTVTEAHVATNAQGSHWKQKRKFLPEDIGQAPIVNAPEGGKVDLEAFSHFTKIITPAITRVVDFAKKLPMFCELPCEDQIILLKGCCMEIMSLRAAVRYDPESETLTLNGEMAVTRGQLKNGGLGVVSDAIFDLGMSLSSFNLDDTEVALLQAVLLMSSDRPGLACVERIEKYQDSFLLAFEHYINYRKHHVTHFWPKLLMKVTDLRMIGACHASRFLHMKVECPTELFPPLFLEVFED
Sequence of Retinoic acid receptor RXR-alpha (Homo sapiens) (P19793 whole entry, looked up): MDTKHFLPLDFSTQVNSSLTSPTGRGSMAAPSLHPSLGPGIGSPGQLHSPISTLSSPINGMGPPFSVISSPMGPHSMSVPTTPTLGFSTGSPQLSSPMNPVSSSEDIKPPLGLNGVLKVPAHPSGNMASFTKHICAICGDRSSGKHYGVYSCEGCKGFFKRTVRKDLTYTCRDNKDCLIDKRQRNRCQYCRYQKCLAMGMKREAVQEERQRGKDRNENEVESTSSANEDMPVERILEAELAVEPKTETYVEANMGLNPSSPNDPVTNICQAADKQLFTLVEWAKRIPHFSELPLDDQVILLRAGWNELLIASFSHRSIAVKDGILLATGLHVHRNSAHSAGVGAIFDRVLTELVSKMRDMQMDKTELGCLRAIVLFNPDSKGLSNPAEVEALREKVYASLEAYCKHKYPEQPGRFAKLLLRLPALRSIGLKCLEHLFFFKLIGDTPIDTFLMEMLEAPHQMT
Sequence of THRA (gene 7067) (P10827 whole entry, looked up, the tested form may be a part): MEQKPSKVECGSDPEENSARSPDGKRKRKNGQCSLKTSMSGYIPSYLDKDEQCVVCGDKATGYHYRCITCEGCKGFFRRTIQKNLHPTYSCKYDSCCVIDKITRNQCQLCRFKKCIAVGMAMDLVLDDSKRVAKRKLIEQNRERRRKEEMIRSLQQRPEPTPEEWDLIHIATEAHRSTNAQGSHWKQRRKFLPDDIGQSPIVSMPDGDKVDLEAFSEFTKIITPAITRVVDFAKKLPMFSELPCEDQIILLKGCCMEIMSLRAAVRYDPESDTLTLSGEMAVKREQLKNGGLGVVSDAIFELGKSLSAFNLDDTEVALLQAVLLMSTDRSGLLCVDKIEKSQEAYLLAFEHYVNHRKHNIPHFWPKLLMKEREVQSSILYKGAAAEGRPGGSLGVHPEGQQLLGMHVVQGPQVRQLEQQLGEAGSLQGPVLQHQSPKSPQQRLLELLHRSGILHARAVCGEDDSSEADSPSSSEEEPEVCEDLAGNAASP
Sequence of PGR (gene 5241) (P06401 whole entry, looked up): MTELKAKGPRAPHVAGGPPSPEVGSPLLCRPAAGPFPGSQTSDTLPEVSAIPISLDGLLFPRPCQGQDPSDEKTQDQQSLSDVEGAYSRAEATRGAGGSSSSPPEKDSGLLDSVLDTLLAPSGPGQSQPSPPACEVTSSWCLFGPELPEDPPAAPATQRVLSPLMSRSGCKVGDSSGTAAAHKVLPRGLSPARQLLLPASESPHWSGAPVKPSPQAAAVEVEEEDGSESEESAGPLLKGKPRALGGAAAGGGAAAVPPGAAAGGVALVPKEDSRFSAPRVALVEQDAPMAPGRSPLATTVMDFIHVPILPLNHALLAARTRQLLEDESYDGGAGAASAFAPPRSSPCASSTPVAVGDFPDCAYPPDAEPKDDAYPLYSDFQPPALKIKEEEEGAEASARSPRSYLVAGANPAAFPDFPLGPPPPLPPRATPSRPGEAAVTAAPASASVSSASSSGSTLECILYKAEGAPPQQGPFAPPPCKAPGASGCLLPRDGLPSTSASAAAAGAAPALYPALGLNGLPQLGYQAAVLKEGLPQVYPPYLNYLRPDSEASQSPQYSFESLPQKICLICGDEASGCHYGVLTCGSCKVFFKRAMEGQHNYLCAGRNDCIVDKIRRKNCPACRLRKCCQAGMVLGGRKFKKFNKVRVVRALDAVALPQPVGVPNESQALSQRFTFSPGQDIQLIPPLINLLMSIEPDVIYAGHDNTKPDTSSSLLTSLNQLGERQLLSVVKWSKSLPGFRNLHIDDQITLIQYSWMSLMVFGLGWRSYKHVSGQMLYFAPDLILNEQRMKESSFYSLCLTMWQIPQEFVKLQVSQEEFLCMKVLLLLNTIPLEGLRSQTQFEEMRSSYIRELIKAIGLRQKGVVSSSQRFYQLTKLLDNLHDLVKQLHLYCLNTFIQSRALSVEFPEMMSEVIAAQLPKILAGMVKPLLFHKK

In the case of `CC(C)c1c(C(=O)Nc2ccccc2)c(-c2ccccc2)c(-c2ccc(F)cc2)n1CC[C@@H](O)C[C@@H](O)CC(=O)O`, the result (with THRA (gene 7067); with THRB (gene 7068) [1]; in [2]; with THRB (gene 7068) [3]; in test [4]; in test [5]) was inactive.

For the molecule `Nc1ccn([C@@H]2O[C@H](CO)[C@@H](O)C2O)c(=O)n1` (stereo partly drawn), the outcome (in test [6]; in the test with THRA (gene 7067); with THRB (gene 7068) [1]; in test [2]; with THRB (gene 7068) [3]; in test [4]) was inactive. The outcome in test [5] was inactive.

Turning to `C[C@]12CC[C@@H]3c4ccc(O)cc4CC[C@H]3[C@@H]1CC[C@@H]2OC(=O)CCC1CCCC1`, the outcome with PGR (gene 5241) was inactive.

For the molecule `Clc1ccc(Nc2nnc(Cc3ccncc3)c3ccccc23)cc1`, the outcome (in [6]; in the test with THRA (gene 7067); in the test with THRB (gene 7068) [1]; in test [4]) was inactive.

For `C[C@]12CC[C@@H]3c4ccc(O)cc4CC[C@H]3[C@@H]1C[C@@H](O)[C@@H]2O`, the AC50 with PGR (gene 5241) was 26 µM (active). In addition, the outcome in [7] and in test [8] was inactive.

As for `C=C(c1ccc(C(=O)O)cc1)c1cc2c(cc1C)C(C)(C)CCC2(C)C`, the call in test [9] was inactive.

`COc1ccccc1NC(=O)c1cc2ccccc2cc1O`: the AC50 in test [6] is 27.2 µM (active); with THRB (gene 7068) [1], 38.3 µM (active); in test [2], 28.3 µM (active); in test [4] it was 22 µM (active); in test [5], 24.1 µM (active).

For `O=c1cc(-c2ccccc2)oc2ccc3ccccc3c12`, the outcome (in test [6]; in the test with THRA (gene 7067); in [2]; in the test with THRB (gene 7068) [3]; in test [5]) was inactive.

For the molecule `CCCCc1oc2ccccc2c1C(=O)c1cc(I)c(OCCN(CC)CC)c(I)c1`, the outcome in test [10], in [13], in [16] and in test [17] was inactive. Besides, the AC50 was 46.3 µM (active) in [11]; 73.9 µM (active) in test [12]; 39.5 µM (active) in test [14]; 70.4 µM (active) in [15]; 81.6 µM (active) in [18].

With `Nc1cc(Cl)c(-c2cc(Cl)c(N)cc2Cl)cc1Cl`, the AC50 in test [6] is 58.1 µM (active); with THRB (gene 7068) [1] it was 6.14 µM (active); in [2], 60.1 µM (active); in test [4] it was 24.6 µM (active); in test [5], 28 µM (active). For the same molecule, the outcome with THRA (gene 7067) and with THRB (gene 7068) [3] was inactive.
